# Columns and labels:
# Conditions in all cases: concentration: 1 μM, replicates: in singlicate; n = 1
# MYLK4 = system: MYLK4
# MYLK = system: MYLK
# MYO3A = system: MYO3A
# MYO3B = system: MYO3B
# NDR1 = system: T1, NDR1
# T1 construct: gene STK38
# NDR2 = system: NDR2
# NEK10 = system: NEK10
# NEK11 = system: NEK11
# NEK1 = system: NEK1
# NEK2 = system: NEK2
# NEK3 = system: NEK3
# NEK4 = system: NEK4
# NEK5 = system: NEK5
# NEK6 = system: NEK6
# NEK7 = system: NEK7
# NEK9 = system: NEK9
# NIK = system: T2, NIK
# T2 construct: gene MAP3K14
# NIM1 = system: T3, NIM1
# T3 construct: gene MGC42105
# NLK = system: NLK
# OSR1 = system: T4, OSR1
# T4 construct: gene OXSR1
# 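Further: KINOMEscan kinase panel screen.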
SMILES,%Inh (MYLK4) [%],%Inh (MYLK) [%],%Inh (MYO3A) [%],%Inh (MYO3B) [%],%Inh (NDR1) [%],%Inh (NDR2) [%],%Inh (NEK10) [%],%Inh (NEK11) [%],%Inh (NEK1) [%],%Inh (NEK2) [%],%Inh (NEK3) [%],%Inh (NEK4) [%],%Inh (NEK5) [%],%Inh (NEK6) [%],%Inh (NEK7) [%],%Inh (NEK9) [%],%Inh (NIK) [%],%Inh (NIM1) [%],%Inh (NLK) [%],%Inh (OSR1) [%]
CSc1nn2c(=O)cc(N3CCOCC3)nc2n1Cc1cccc(Cl)c1Cl [GSK2347225],4,12,0,0,23,0,29,0,0,0,1,0,18,17,37,47,0,21,21,6
Cc1cccc(-c2nc(Nc3ccc4[nH]nnc4c3)c3ccccc3n2)n1 [GW867587],1,0,0,0,0,6,0,0,0,0,22,0,2,0,0,0,21,0,0,0
CNc1nccc(-c2c(-c3ccc(F)cc3)ncn2C2CCN(C)CC2)n1 [SB-222903],0,0,0,19,33,17,0,0,0,0,17,0,0,0,0,0,31,0,83,0
CCCc1ccc(S(=O)(=O)NC2CCN(c3ccnc(Nc4ccc(OC)cc4)n3)C2)cc1 (stereo not shown) [GSK1379737],0,30,15,0,0,0,21,27,0,0,1,10,15,39,0,0,43,30,0,100
C[C@@H]1CCN(C(=O)CO)C[C@@H]1N(C)c1ncnc2[nH]ccc12,0,3,0,0,6,14,48,0,0,0,38,0,1,0,0,0,0,0,100,0
OCCOCCn1ccc2ncnc(Nc3ccc(Oc4cccc(Cl)c4)c(Cl)c3)c21,0,0,0,0,30,0,0,0,0,0,10,0,0,0,0,0,0,0,0,0
Cc1ccc(C)c(NC(=O)NCCNc2ccnc(Nc3ccc(F)cc3)n2)c1 [GSK1379878],0,8,0,0,0,16,11,17,0,0,0,0,3,0,0,9,10,0,0,0
O=C(Nc1ccccc1)Nc1ccc(Oc2ccc3nccn3n2)cc1,0,11,0,0,16,0,0,0,0,0,8,0,20,0,0,0,0,0,2,0
